Inconclusive results are not listed. Starred links: 1 amine or outer side, 2 acyl side, 3 side chain; linkers in the order of their positions; H or OH if unused. Positions of bridges follow the written chain, without caps; N, C: chain ends. Non-standard residues stand in square brackets, D forms with d. Residues, ends and D or L forms follow the SMILES beside them. Chains are numbered I, II in the order given. Actinocin(9to1) = Cc1c2oc3c(C)ccc(C(=O)[*:1])c3nc-2c(C(=O)[*:2])c(N)c1=O; NMeV = CN[CH](C(=O)O)C(C)C; Sar = CNCC(=O)O
Assay: qHTS for identification of novel therapeutic agents for treatment of microphthalmiaassociated transcription factor (MiT) renal cell carcinoma (RCC) (AID 1963991)
Details: TFE3-RCC viability, CellTiter-Glo, 48 h; measured here: UOK124 Z-AUC; stronger effect = lower value
In short: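 Curves over 11 concentrations were fitted to CellTiter-Glo luminescence, scaled between empty wells (0%) and DMSO (100%) viability. Cells were UOK109, UOK124 and UOK145 TFE3-fusion RCC lines at 500/well, exposed 48 hours at 37 C.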

Compound	z-score
Cc1cc(O)c2c(c1)C(=O)c1cccc(O)c1C2=O	0.712
Cn1cc(-c2ccc3ncc(Cc4ccc5ncccc5c4)n3n2)cn1	0.125
CC(C(C)N1CC(=O)NC(=O)C1)N1CC(=O)NC(=O)C1 (centres undefined)	-1.76
CC(C)N(CC[C@H](c1ccccc1)c1cc(CO)ccc1O)C(C)C	0.666
C=C1CCC2[C@](C)(CO)C(O)CC[C@]2(C)C1CC=C1C(=O)OCC1O (some centres undefined)	-0.457
Nc1nc(=O)n([C@H]2CSC(CO)O2)cc1F (some centres undefined)	0.427
CC(=O)OCC(=O)[C@@]1(O)CC[C@H]2[C@@H]3CCC4=CC(=O)CC[C@]4(C)[C@@H]3C(=O)C[C@@]21C	0.413
CCCCCCCCCCCCCCCC(=O)OC[C@@H](NC(=O)C(Cl)Cl)[C@H](O)c1ccc([N+](=O)[O-])cc1	0.082
Cc1onc(-c2ccccc2)c1C(=O)N[C@@H]1C(=O)N2[C@@H](C(=O)O)C(C)(C)S[C@@H]12	0.727
CC(=O)NC(CS)C(=O)O (centres undefined)	0.0619
OC[C@H]1OC(O)C[C@@H](O)[C@H]1O (some centres undefined)	0.406
C[N+]1(C)[C@@H]2C[C@@H](OC(=O)C(O)(c3cccs3)c3cccs3)C[C@H]1[C@@H]1O[C@@H]12	0.59
COC(=O)[C@@H]1CC2=CC(=O)CC[C@]2(C)[C@@]23O[C@@H]2C[C@@]2(C)[C@H](CC[C@@]24CCC(=O)O4)[C@@H]13	0.454
C#C[C@]1(O)CC[C@@H]2[C@@H]3CCC4=CC(=O)CC[C@@H]4[C@H]3CC[C@@]21CC	-0.0153
CCCNS(=O)(=O)Nc1ncnc(OCCOc2ncc(Br)cn2)c1-c1ccc(Br)cc1	1.04
CC(=O)N[C@@H]1[C@H](O[C@@H]2c3ccc(c(Cl)c3)Oc3cc4cc(c3O[C@H]3O[C@H](CO)[C@@H](O)[C@H](O)[C@H]3NC(=O)CCCCCCCC(C)C)Oc3ccc(cc3Cl)C[C@H]3NC(=O)[C@H](N)c5ccc(O)c(c5)Oc5cc(O)cc(c5)[C@H](NC3=O)C(=O)N[C@H]4C(=O)N[C@H]3C(=O)N[C@@H]2C(=O)N[C@@H](C(=O)O)c2cc(O)cc(O[C@H]4O[C@H](CO)[C@@H](O)[C@H](O)[C@H]4O)c2-c2cc3ccc2O)O[C@H](CO)[C@@H](O)[C@@H]1O	0.36
Cc1c2oc3c(C)ccc(C(=O)NC4C(=O)NC(C(C)C)C(=O)N5CCCC5C(=O)N(C)CC(=O)N(C)C(C(C)C)C(=O)OC4C)c3nc-2c(C(=O)NC2C(=O)NC(C(C)C)C(=O)N3CCCC3C(=O)N(C)CC(=O)N(C)C(C(C)C)C(=O)OC2C)c(N)c1=O (centres undefined) (I: TVP[Sar][NMeV] / II: TVP[Sar][NMeV]; ester I:1-I:C, II:1-II:C; linker I:N-II:N via Actinocin(9to1); configuration not given here)	-4.25
CCCCC(=O)O[C@]1(C(=O)CO)[C@@H](C)C[C@H]2[C@@H]3CCC4=CC(=O)C=C[C@]4(C)[C@@]3(F)[C@@H](O)C[C@@]21C	0.0594
Cc1noc(-c2ccc(CSCCC(=O)O)cc2)c1NC(=O)OC(C)c1ccccc1Cl (centres undefined)	0.0534
CCN1CCN(C(=O)N[C@H](C(=O)N[C@@H]2C(=O)N3C(C(=O)O)=C(CSc4nnnn4C)CS[C@@H]23)c2ccc(O)cc2)C(=O)C1=O	1.43

Compound	z-score
COc1cc(OC)c(NC(=O)Nc2cc(C)on2)cc1Cl	0.71
NC(=O)c1cccc(-c2cccc(OC(=O)NC3CCCCC3)c2)c1	0.852
Nc1cccc2c1C(=O)N(C1CCC(=O)NC1=O)C2=O (centres undefined)	0.0802
C=C(C)[C@@H]1CC[C@]2(C)CC[C@]3(C)[C@H](CC[C@@H]4[C@@]5(C)CC[C@H](O)C(C)(C)[C@H]5CC[C@]43C)[C@@H]12	0.631
C[C@H]1COc2c(N3CCN(C)CC3)c(F)cc3c(=O)c(C(=O)O)cn1c23	0.967
CC(=O)O[C@H]1C[C@@H]2CC[C@H]3[C@H]4C[C@H]([N+]5(C)CCCCC5)[C@@H](OC(C)=O)[C@@]4(C)CC[C@@H]3[C@@]2(C)C[C@H]1[N+]1(C)CCCCC1	0.611
CN1[C@H]2CC(OC(=O)[C@@H](CO)c3ccccc3)C[C@H]1[C@H]1O[C@H]12 (some centres undefined)	0.895
C[C@]12C=CC(=O)N[C@@H]1CC[C@H]1[C@H]3CC[C@@H](C(=O)Nc4cc(C(F)(F)F)ccc4C(F)(F)F)[C@@]3(C)CC[C@@H]12	0.86
O=C1NC(O)CCN1[C@@H]1O[C@H](CO)[C@H](O)[C@H]1O (some centres undefined)	0.732
C[C@H](CCC(=O)O)[C@H]1CC[C@H]2[C@@H]3[C@H](O)C[C@@H]4C[C@H](O)CC[C@]4(C)[C@@H]3CC[C@]12C	0.277
NC(=O)c1ncn([C@@H]2O[C@H](CO)[C@@H](O)[C@@H]2O)c1O	0.298
O=C(CN1C(=O)C2(CCCC2)NC[C@H]1c1cc(F)cc(F)c1)Nc1ccc2c(c1)C[C@@]1(C2)C(=O)Nc2ncccc21	0.765
C[C@H](CCC(=O)O)[C@H]1CCC2C3C[C@H](O)[C@@H]4C[C@H](O)CC[C@]4(C)C3CC[C@@]21C (some centres undefined)	0.446
C[C@H](O)[C@@H]1C(=O)N2C(C(=O)O)=C(S[C@@H]3CN[C@H](CNS(N)(=O)=O)C3)[C@@H](C)[C@@H]12	0.967
OCCN1C[C@H](O)[C@@H](O)[C@H](O)[C@@H]1CO	0.522
COc1cc(C)c(C=CC(C)=CC=CC(C)=CC(=O)O)c(C)c1C	0.342
CCC[C@H]1C[C@H](C(=O)N[C@@H]([C@@H]2O[C@@H](SC)[C@@H](O)[C@@H](O)[C@@H]2O)[C@H](C)Cl)N(C)C1	0.328
Cc1ccc(O)c(C(CCN(C(C)C)C(C)C)c2ccccc2)c1 (centres undefined)	0.794
C[C@@]12C[C@@]3(O)O[C@@H](O1)[C@]1(COC(=O)c4ccccc4)[C@@H]3C[C@@]12O[C@@H]1O[C@H](CO)[C@@H](O)[C@H](O)[C@@H]1O	0.702
